Test results published in PubChem BioAssay AID2314 (National Center for Advancing Translational Sciences (NCATS), 2010).
Values joined by “and” are separate entries in the source; they are usually repeats but may differ in a detail not shown here. Identical values can stand only once. The whole screen tested about 300,000 compounds, of which about 37,000 (12%) were called active. No stated cut-off is given here; in the data, active means max response mostly above about 13% (no sharp cut-off); inactive means mostly below about 14%. What follows is part of a selection rich in actives, with near analogues and random picks from the rest.

Assay: Cycloheximide Counterscreen for Small Molecule Inhibitors of Shiga Toxin; further: read at 38.3 µM for the half of the compounds with a filed dose; 0% is about no effect
Details: cell reporter, cycloheximide protein synthesis inhibition counterscreen; hits give high values
For O=C1CCN(Cc2ccccc2)CCN1[C@H](CSc1ccccc1)c1ccccc1, the max response was -1.82% (inactive). In the case of COc1ccc2cc(-c3[nH]ncc3CNCCn3nc(C)cc3C)ccc2c1, the max response is reported as 38.8% (active). For O=C(CSc1nc2ccccc2c(=O)[nH]1)Nc1nc(-c2ccc(Br)cc2)cs1, the max response was 3.64% (inactive). For Cc1cccc(N(C(=O)c2csnn2)C(C(=O)NCc2ccccc2)c2ccncc2)c1 (stereo unspecified), the max response was -3.2% (inactive). With CCN(C(=O)CN1CCN(Cc2ccccc2)CC1)c1c(N)n(Cc2ccccc2)c(=O)[nH]c1=O the max response was -1.94% (inactive). With Cc1ccc(C)c(NC(=S)NCC(c2cccnc2)N2CCOCC2)c1 (stereo unspecified) the max response was -3.15% (inactive). For COc1ccc(C(=O)/C=C/c2ccc(-c3ccccc3)cc2)cc1CSCC(=O)O, the max response was 16.5% (inactive). In the case of Cc1ccccc1-n1nnc2c(=O)oc3ccccc3c21, the max response is reported as -0.308% (inactive). For CC(=O)Nc1ccc(NC(=S)NC(=O)c2ccc([N+](=O)[O-])c(C)c2)cc1, the max response was 17.1% (active). With O=C(CN(C(=O)CCC(=O)Nc1nccs1)c1ccc(F)cc1)NCc1ccc2c(c1)OCO2 the max response was -6.07% (inactive). For CC(c1ccco1)N(C(=O)c1ccc(S(=O)(=O)N2CCCCC2)cc1)c1ccccn1 (stereo unspecified), the max response was 15.1% (active). For CCOc1cc(N2CCOCC2)c(OCC)cc1NC(=O)c1cc(C)nc2ccccc12, the max response was -1.57% (inactive). With Cc1nc2nc(C)c(NS(=O)(=O)c3ccc(C(C)(C)C)cc3)c(=O)n2[nH]1 the max response was 1.21% (inactive). For COc1ccc(CCNC(=O)C2CCCN(S(=O)(=O)c3ccc(OC)cc3)C2)cc1 (stereo unspecified), the max response was -5.86% (inactive). In the case of Clc1ccccc1-c1cc(COc2ccc3ccccc3c2)no1, the max response is reported as 6.98% (inactive). For COc1ccc(Cl)cc1NC(=O)CN(C)Cc1ccc(OC)c(OC)c1, the max response was 10.8% (active). With COc1ccc(-c2noc(-c3cccc(OC)c3OC)n2)cc1OC the max response was 36% (active). With COc1ccccc1NC(=O)/C=C/C(=O)O the max response was -1.17% (inactive). With Cc1cccc(C)c1OC(=O)CSc1nnc(-c2ccccc2)o1 the max response was -2.59% (inactive). In the case of O=C(N/N=C/c1c(O)n(C2CC2)c(=S)[nH]c1=O)c1ccccc1Cl, the max response is reported as 19.5% (active). For NC1=NC[C@@H](Cc2ccc(O)cc2)N1CC1CCCCC1, the max response was -4.36% (inactive). With N#Cc1ccc(-c2nc3cc(C#N)c(C#N)cc3nc2-c2ccccc2)cc1C#N the max response was 18.4% (inactive). For Cc1cccc(CCNC(=O)Cn2ncc3c([nH]c4ccc(C)cc43)c2=O)c1, the max response was -2.84% (inactive). In the case of Cc1nc(C)c(-c2nnc(-c3cccc(S(=O)(=O)N(C)C)c3)o2)cc1C(=O)NN, the max response is reported as -1.43% (inactive). With O=C(CN(C(=O)c1nsc(Cl)c1Cl)c1cccc(F)c1)NC1CCCC1 the max response was -1.97% (inactive). With Cc1snc(SCc2c(F)cccc2Cl)c1C#N the max response was -2.84% (inactive). In the case of S=c1[nH]nc(-c2ccco2)n1/N=C/c1ccccc1, the max response is reported as -1.31% (inactive). For O=C1NC(c2ccccc2)Oc2ccccc21 (stereo unspecified), the max response was -1.34% (inactive). For COc1ccccc1OCC(O)CN1CCOCC1 (stereo unspecified), the max response was -1.33% (inactive). For CC(C)CNc1ncnc2c1cnn2Cc1ccc(Cl)cc1, the max response was -1.18% (inactive). With COc1ccc([N+](=O)[O-])cc1NCC(=O)c1ccc(C)cc1 the max response was 20.4% (inactive). In the case of CC(C)NC(=O)/C(C#N)=C\c1ccc(N(C)C)c(Br)c1, the max response is reported as 27.9% (active). In the case of O=C1/C(=C/c2ccc(F)cc2)SC(=S)N1CCCC(=O)N1CCCCC1CCO (stereo unspecified), the max response is reported as 0.37% (inactive). For O=C(/C=C/c1cnc2ccccc2n1)NC1CCCCCC1, the max response was 49.7% (active). In the case of COc1ccc(C(C(=O)NC(C)(C)C)N(Cc2ccc(F)cc2)C(=O)CCC(=O)Nc2cc(C)on2)cc1 (stereo unspecified), the max response is reported as -0.261% (inactive). With Cc1csc(NC(=O)CN2CCCCCC2)n1 the max response was 2.46% (inactive). With COc1ccc(C2=NOC(COC(=O)c3ccc4ccccc4n3)C2)cc1 (stereo unspecified) the max response was 12.5% (inactive). With O=C1C(=O)N(CCN2CCOCC2)C(c2cccc(Cl)c2)/C1=C(/O)c1ccc2c(c1)OCO2 (stereo unspecified) the max response was 1.71% (inactive). In the case of CC(=O)Oc1ccc(-c2nc3c(C)cccc3c(=O)o2)cc1, the max response is reported as -4.07% (inactive). In the case of CC(Oc1ccc(Cl)cc1Cl)C(=O)/C=C/N(C)C (stereo unspecified), the max response is reported as 2.24% (inactive). For Cc1ccc(CNC(=O)CCS(=O)(=O)c2ccc3c(c2)CC(C)N3C(=O)C2CC2)o1 (stereo unspecified), the max response was 22.1% (active). For CCCCC(=O)NCc1ccc(F)cc1, the max response was -4.14% (inactive). For CC(=O)Nc1ccc(S(=O)(=O)N2CCC(NC(=O)c3ccccc3)CC2)cc1, the max response was -2% (inactive). For COC(=O)c1cccc(N2C(=O)C3C4C=CC(CC4)C3C2=O)c1 (stereo unspecified), the max response was -3.45% (inactive). With Cc1cccc([C@H]2[C@@H]3C=CC[C@@H](C)[C@@H]3C(=O)N2Cc2ccccc2)c1 the max response was -6.21% (inactive). With Cc1cccc(-n2cnc(C(=O)NNC(=S)Nc3ccccc3)c2)n1 the max response was -0.715% (inactive). For COc1ccc(CCCc2nnc(SCc3nc4ccccc4c(=O)[nH]3)n2C)cc1, the max response was 1.63% (inactive). For C=CCC1CCC(=O)N2CCCC12 (stereo unspecified), the max response was -5.3% (inactive). With CCC(NC(=O)c1ccccc1NC(=O)c1ccccc1)C(=O)NNC(=O)CSc1nc2ccccc2o1 (stereo unspecified) the max response was 16.5% (active). For COC(=O)c1cc(N2CCNCC2)nc2ccccc12, the max response was -0.723% (inactive). In the case of Cc1ccc(-c2cn3cc(C)ccc3n2)cc1, the max response is reported as -15.5% (inactive). In the case of CCOc1ccccc1NS(=O)(=O)c1c[nH]c(C(=O)OC)c1, the max response is reported as -0.295% (inactive). In the case of COc1ccc(C(=O)Nc2ccc3nc(N4CCCCC4)cc(C)c3c2)cc1OC, the max response is reported as -1.84% (inactive). With COc1cc(OC)c2ccc(=O)oc2c1C(CCN1CCN(c2ccccc2)CC1)c1ccc2c(c1)OCO2 (stereo unspecified) the max response was 1.12% (inactive) and 1.78% (inactive). In the case of O=C(Cn1nc(CNc2ccc(Cl)cc2)[n+]2c1CCCCC2)c1ccc(Cl)cc1, the max response is reported as 11% (inactive). In the case of Cc1ccc(CS(=O)(=O)c2ncc(Cl)c(C(=O)Nc3nnc(C)s3)n2)cc1, the max response is reported as 66% (active). For CN(C)c1ccnc(Nc2ccc(F)cc2)c1C#N, the max response was -1.37% (inactive). With O=C(CSc1ccc(/C=N/NC(=O)c2cccc(F)c2)o1)Nc1ccccc1 the max response was 47.1% (active). In the case of Cc1nc(CN(C)C(=O)CC2C(=O)NCCN2Cc2ccc(F)cc2)cs1 (stereo unspecified), the max response is reported as -1.31% (inactive). With COc1ccc2c(c1)CCc1c(C(=O)N3CCc4ccccc4C3)noc1-2 the max response was 30.1% (active). For COc1ccc(CCNS(=O)(=O)c2cn(C)nc2C)cc1, the max response was -0.628% (inactive).
